Test results as given in ChEMBL document CHEMBL3988442, “University of Dundee, Small-Polar-MMV Screening Library” (2021).
In all, about 48,000 compounds went through this assay and about 13,000 (27%) showed an effect of 50% or more. The list shows a part of the results.

tested on: Wolbachia pipientis; test: Anti-Wolbachia Cell-Based Screen; assay type: functional; set-up: scale not given: in the data most compounds retested in dose-response had high values; settings: 5 µM

SMILES | Percent Effect
COCCN1C[C@H]2CN(Cc3cccc(OC(F)(F)F)c3)CCN2C1=O | -4.744%
Cl.Cl.Cn1cc(C(=O)NCc2cncc3c2CCN(CC2CC2)C3)cn1 | 108.8%
CNc1cncc(C2CCN(C(=O)c3cnco3)CC2)n1 | 87.6%
COCCN1CCC(c2nc3c([nH]2)CC(C)(C)CNC3=O)C1 (stereo not given) | -9.937%
Cn1cncc1CNC1CC2(CCN(S(C)(=O)=O)CC2)c2ccccc21.O=C(O)C(F)(F)F (stereo not given) | -9.896%
CN1CCN(C(=O)c2cn(-c3ccc(C(F)(F)F)cn3)nn2)CC1 | -7.593%
CCc1noc(CN(C)C(=O)C2COc3ccccc3C2)n1 (stereo not given) | 19.12%
CN(Cc1ccccc1CN1CCCC1)C(=O)c1c[nH]c(=O)[nH]1 | 14.99%
COc1cccc(Cn2cccc(C#N)c2=O)c1 | -6.219%
O=S(=O)(N1CCCC1)N1CC(c2ccnc(Nc3ccccn3)n2)C1 | 105.1%
CCOC1CCCN(C(=O)c2sccc2-n2cnnn2)C1 (stereo not given) | -3.669%
Cc1cc(N2CCCCC2Cn2nc(C)cc2C)n2ncnc2n1 (stereo not given) | -7.962%
COC(=O)CCC(=O)N1CCc2[nH]nc(-c3ccc(F)c(F)c3)c2C1 | 3.026%
CCOc1cc(=O)n2c(c1C(=O)OCc1ccc(C)cc1)CCCC2 | 83.47%
CC(C)n1nc(Cn2cccc2)c2c1CN(Cc1ccoc1)C2.O=C(O)C(F)(F)F | -4.933%
CC(C)NC(=O)C1CN(C(=O)N(C)C)CC12CCOCC2 (stereo not given) | 94.32%
Brc1cnc(NCCCOCC2CCOC2)nc1 (stereo not given) | -7.311%
CC(C)N(C)Cc1cncc2c1CCN(C(=O)c1ccccc1F)C2.Cl.Cl | -2.748%
CCOCCCC(=O)N(C)C(c1cccc(F)c1)c1ccccn1 (stereo not given) | 89.97%
CC(C)NC(=O)c1cc2c([nH]c1=O)CC(c1cccs1)CC2=O (stereo not given) | -15.67%
Cc1ccc(S(N)(=O)=O)cc1C(=O)N1C[C@@H](CN(C)C)[C@@H](CO)C1 | 4.643%
O=C(C1CCCC1)N1CCC(c2ccnc(Nc3cnccn3)n2)C1 (stereo not given) | 92.23%
CNCCNc1nccc(-c2cn(C)nc2C)n1 | 0.09563%
Cc1nn(C)c(N(C)C)c1CNCc1ccccc1Cn1cncn1 | 3.483%
CCN(C)Cc1nc(-c2ccccc2NS(C)(=O)=O)oc1C | 17.24%
O=C(NC1CC1)N(CCc1ccccc1)C1CCOC1 (stereo not given) | -8.792%
COCC(=O)N1CCCC1c1cccc(Cc2ccccc2F)n1 (stereo not given) | 111%

SMILES | Percent Effect
Cc1cc(C)n(CC2CN(CC(=O)NC3CCCC3)CCO2)n1 (stereo not given) | -2.568%
CCS(=O)(=O)N1CCC2(CN(c3cccc(C)n3)C2)C1.O=C(O)C(F)(F)F | 1.878%
Cc1onc(N)c1S(=O)(=O)N1CCCCC1C (stereo not given) | -5.745%
FCCOc1cccc(NCc2c[nH]nc2-c2cccnc2)c1 | -17.01%
CN(C)c1ccc(C(=O)N2CCN(Cc3cscn3)CC2)cn1 | 116%
Cc1ccnc(C(NC(=O)c2ccc(O)nc2C)C2CC2)n1 (stereo not given) | 19.85%
Cc1noc([C@@]23CCO[C@@H]2CCN(C(=O)CCC(C)C)C3)n1 | 4.63%
O=C(O)C(F)(F)F.O=C(O)C(F)(F)F.c1coc(CN2CCCC3(COCCN(Cc4c[nH]nn4)C3)C2)c1 (stereo not given) | -3.131%
Cc1ccccc1-n1cc(-c2ccnc(N[C@H](CO)C(C)C)n2)cn1 | -13.53%
CCOc1ccc(CN(C)C(=O)c2nc(N3CCCC3)ncc2Cl)cc1 | 16.2%
O=C(CNc1cc2c(cc1Br)OCCO2)NC1CCS(=O)(=O)C1 (stereo not given) | -16.13%
CC(C(=O)NCc1ccnc(N(C)C)c1)n1cncn1 (stereo not given) | -16.73%
CCc1nsc(NC2CC(=O)N(C(C)(C)C)C2)n1 (stereo not given) | -4.433%
c1cnn([C@@H]2CN(Cc3nccs3)[C@@H]3CCCO[C@@H]32)c1 | -0.08077%
O=C1CCNc2cc3c(cc2CN1CC1CC1)OCO3 | 89.98%
COCCn1c(=O)n(C)c(=O)c2ccc(C3CCN(C(C)=O)CC3)nc21 | 55.11%
COC(=O)C1=NOC(Cc2cc(OC)c3c(c2)OCO3)C1 (stereo not given) | 94.65%
CC1CCC(O)(Cn2ncnc2-c2cccc(C#N)c2)CC1 (stereo not given) | -11.33%
O=C(c1ccccc1C(F)(F)F)N1CC[C@@H](N2CCC(O)CC2)[C@H](O)C1 | -4.117%
CC(C)(C)n1ncc2c(=O)n(CC(=O)NCc3ccccc3Cl)cnc21 | 3.164%
CN(C)C(=O)CN1C[C@@H]2CC[C@H](C1)N(C(=O)CCCn1cncn1)C2 | 9.651%
CN(C)C(=O)c1cn[nH]c1C1CCCN1Cc1c[nH]cn1 (stereo not given) | 119.4%
COc1ccc(C(=O)N2CCCC(n3cncn3)C2)nn1 (stereo not given) | 89.87%
O=c1n(CCNCc2ccc3ccccc3c2)nc2ccccn12 | 96.37%
O=C(COc1ccccc1)NCC1CCN(Cc2ccsc2)CC1 | 115.8%
CNC(=O)[C@@H]1C[C@H](n2cc(-c3ccc(Cl)cc3)nn2)CN1 | 104.7%
Cc1ncnc2c1CCN(C(=O)Cc1cccc(F)c1)CC2 | 0.1924%

SMILES | Percent Effect
COc1ccc(OC)c(CCC(=O)Nc2cc(C)n[nH]2)c1 | -33.89%
CN(C)c1ccc(CNC(=O)Nc2ccc(S(=O)(=O)C(F)F)cc2)cc1 | -8.512%
CC(C)NC(=O)CNC(=O)OC(C)(C)C | -14.72%
Cc1ccc(C(=O)N2C[C@@H](NS(C)(=O)=O)[C@H](C(C)C)C2)cc1O | 5.531%
COCCN1CCN(C(=O)C[C@@H]2C[C@@H](C(C)C)[C@H](CO)C=C2C)CC1 | -1.318%
COCCO[C@H]1CCN(c2ccc(C)nn2)[C@H]1Cc1cnn(C)c1 | 102.2%
CCc1nnc(CNC(=O)CCCN2CCCCC2)s1 | -1.719%
CCn1cc(NC(=O)C2CCN(CC(=O)NCC(C)C)CC2)cn1 | 118.6%
Cc1nn(C)c(N2CCOCC2)c1CNCc1ccc(Cl)s1 | 2.748%
COCCCN1CCCN(C(C)C(=O)Nc2ccnn2C(C)C)CC1 (stereo not given) | -2.846%
N#Cc1ccccc1C(=O)N1C[C@H](CO)C[C@H](CN2CCCC2)C1 | 4.936%
Cc1nc2c(c(N3CCCC(CO)C3)n1)CCN(Cc1ccco1)CC2 (stereo not given) | -5.863%
Cc1ccc(CN2C[C@H](N3CCOCC3)[C@@H]3OCCC[C@@H]32)o1.O=C(O)C(F)(F)F.O=C(O)C(F)(F)F | -1.951%
O=C(CN1CCc2cncnc2C1)NC(c1ccccc1)C1CC1 (stereo not given) | 5.851%
CC(C)n1cnc2c1C(C(=O)N1CCOCC1)N(CC1CC1)CC2.O=C(O)C(F)(F)F (stereo not given) | -10.07%
O=C(Cc1nc(-c2ccncc2)n[nH]1)N1CCOCC1 | 104.3%
CN(C)c1ncccc1CNCc1cccc(O)c1 | 107.5%
O=C(c1ccccn1)N1CCC(Nc2cccnn2)CC1 | 18.78%
Fc1cccc(CN2CCO[C@H]3[C@@H](OCc4ccccn4)CC[C@@H]32)c1 | 10.15%
CC(=O)N1CCCN(C(=O)c2cnn(C(C)(C)C)c2C)CC1 | 120.5%
COCCN(CCOC)c1nc2c(s1)c(C)nn2C | 0.9407%
N[C@@H]1CCCN(C(=O)Cc2c[nH]c3ccccc23)[C@H]1c1ccccc1F | 92.02%
Cc1c(F)cccc1S(=O)(=O)NC(C)(C)CN.Cl | -6.464%
Cc1ccsc1-c1nccn1CCN(C)S(C)(=O)=O | -5.374%
COCc1nc(NCC2CCS(=O)(=O)C2)c2cnn(C)c2n1 (stereo not given) | 14.43%
Cc1nnc(NCCc2coc(-c3ccccc3)n2)c(C#N)c1C | -1.856%
Cc1cc(C2CCCN2C(=O)NCc2ccccn2)on1 (stereo not given) | -32.12%

SMILES | Percent Effect
Cc1cnc(-c2nc(O)c3c(n2)CN(C(=O)C2CCCO2)CC3)cn1 (stereo not given) | 141.1%
CCc1nsc(N2CCCN(C(=O)c3ccsc3)CC2)n1 | 9.27%
COc1ccc(-n2ccc(CNCc3ccc(OC)c(O)c3)n2)cc1 | -11.8%
COC(=O)c1ccc2ccn(CC3CCCO3)c(=O)c2c1 (stereo not given) | -4.095%
O=C(NCc1ccnc(C2CCCOC2)n1)c1cccs1 (stereo not given) | 112.2%
O=C(Nc1cnc(Oc2ccccc2F)nc1)C1CC1 | -9.559%
Cc1cc(C(=O)N2C[C@@H]3COC[C@]3(c3nnc(C)o3)C2)on1 | 27.9%
CCOCCCC(=O)NCc1ccc(N2CCCCC2)cc1 | 1.636%
CN(Cc1cc(C(C)(C)C)n[nH]1)Cc1c[nH]nc1-c1ccc(F)cc1 | -14.5%
N#Cc1cccc(C(=O)N2CC(c3nc(-c4cccnc4)no3)C2)c1 | 18.62%
O=C(Cn1ccc2ccccc21)Nc1cc(N2CCOCC2)ncn1 | -11.42%
Cn1c(CN2CCOCC2)cc(=O)c(O)c1CN1CCCCC1 | 117.1%
CNc1cc(CNC(=O)c2ccccn2)nc(-c2ccncc2)n1 | -12.05%
CCN(CC)CCC(=O)N1CCc2c(nc(N(C)C)nc2N(C)C)C1 | -0.6304%
O=C(O)c1cccc(C2CCCN(S(=O)(=O)N3CCOCC3)C2)c1 (stereo not given) | 13.32%
CS(=O)(=O)N1CCCC(n2nnn(-c3ccccc3)c2=O)C1 (stereo not given) | 149.4%
CNC(=O)C1CCCN1c1nc(C)c2ccccc2n1 (stereo not given) | 9.069%
O=C(O)c1cn(CC2CCCN(c3cnc4ccccc4n3)C2)nn1 (stereo not given) | 0.3718%
CCCSCC(=O)N1C[C@H]2CC[C@@H]1CN(c1ncccn1)C2 | 28.59%
CC(C)c1nc(CNc2nccc(CCC(F)(F)F)n2)cs1 | -5.11%
CC(C)CCn1nc2ccc(S(=O)(=O)N3CCOCC3)cn2c1=O | 120.3%
CC(C)CCN1CC2(CCN(C3CCCOC3)CC2)OC1=O (stereo not given) | 10.38%
CSCCC(=O)N1CCCC(c2nccn2Cc2ccncc2)C1 (stereo not given) | -15.94%
CC(C)(O)c1cn(C2CCN(C(=O)CCC3CCCC3)CC2)nn1 | 7.362%
